Assay results: the supplement of paper PMC4166925
± gives the standard deviation of the averaged measurements. In all, about 33,000 sequences were measured (“E-score (dimensionless, -0.5 to 0.5)”: median about -0.049, highest 2% from about 0.37 on). Only a selection was taken, and the highest values are over-represented in it overall.

system: T1, PmTbr T-box DNA-binding domain (GST fusion); assay: PBM E-score of 8-mer (E-score (dimensionless, -0.5 to 0.5)); Tbr is Tbrain of the sea star Patiria miniata (Pm) or the sea urchin Strongylocentrotus purpuratus (Sp); higher = stronger binding preference; details: the construct has about 5 more residues each side
T1 sequence: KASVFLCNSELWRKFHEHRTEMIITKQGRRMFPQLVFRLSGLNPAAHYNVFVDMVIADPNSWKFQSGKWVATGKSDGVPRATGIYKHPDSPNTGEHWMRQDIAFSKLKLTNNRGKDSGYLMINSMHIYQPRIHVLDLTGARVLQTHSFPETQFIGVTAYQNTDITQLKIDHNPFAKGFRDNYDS
Summary of the method: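 Universal Agilent oligonucleotide arrays, made double-stranded by primer extension, were incubated with 200 nM GST-fused Tbr T-box DNA-binding domain in PBS (pH 7.5). The protein was expressed in BL21 E. coli at 20 °C and purified by glutathione affinity chromatography. After scanning and quantification, the Universal PBM Analysis Suite assigned an enrichment E-score to each ungapped 8-mer, averaged over duplicate arrays.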

Sequence	PBM E-score of 8-mer
GGTGTGAC	0.4864 ± 0.0033
ACTGTCAG	0.129 ± 0.034
ACTCTTCT	-0.264 ± 0.02
CGCTTCAA	0.0949 ± 0.078
ACAAGGTA	-0.0243 ± 0.03
ATGCGACA	0.3323 ± 0.0011
ACGTGCCG	0.221 ± 0.02
GCGTGTGA	0.373 ± 0.016
AGAGTTAT	-0.0216 ± 0.013
AAAATCGT	0.158 ± 0.078
GCTGACTA	-0.0402 ± 0.059
AACCTCAG	-0.26 ± 0.042
CTGTTAAC	0.281 ± 0.055
AAACCTCT	-0.362 ± 0.051
ACACATAA	0.251 ± 0.0089
CGACACCG	0.273 ± 0.033
CACATTGG	0.281 ± 0.053
ACTAGCAA	0.00762 ± 0.0026
TCTAAGAA	-0.239 ± 0.028
GACAGGCA	-0.0532 ± 0.041
CGCGAACG	0.375 ± 0.017
CTTACCTA	-0.153 ± 0.059
AAACTATC	-0.215 ± 0.063
AAACTTGC	0.122 ± 0.029
GTTTTTAA	-0.131 ± 0.14

Sequence	PBM E-score of 8-mer
GCCTGTGA	0.107 ± 0.014
CCGTGCTA	0.263 ± 0.0013
CACCACCA	0.201 ± 0.034
ATCACAGG	0.195 ± 0.099
AGATTTTC	0.0361 ± 0.063
CCCTAATA	-0.219 ± 0.027
ATTGTGAG	0.2213 ± 0.00029
ATGACCAT	-0.23 ± 0.0083
ATGGCAGA	-0.0257 ± 0.063
CTGACACC	0.464 ± 0.0063
AAACAGGG	-0.081 ± 0.025
ACTGCACG	-0.149 ± 0.031
AGGCTTGG	-0.2 ± 0.011
CAGCGGTA	-0.061 ± 0.018
ACGTGACT	0.0526 ± 0.086
CGTACTTA	-0.115 ± 0.042
AGTAACAA	0.167 ± 0.0063
CGGCGTGA	0.327 ± 0.0041
GACTGACA	0.142 ± 0.069
GCCACCTA	0.336 ± 0.033
AGGGTGTA	0.317 ± 0.0034
AGTGAGGG	-0.0175 ± 0.1
AAGCGAAA	-0.083 ± 0.07
GATGACAC	0.36 ± 0.02
TTGTCAAA	0.144 ± 0.09

Sequence	PBM E-score of 8-mer
CGGCCTAA	-0.0861 ± 0.036
AACTTAGA	-0.157 ± 0.055
ATGAATCA	-0.129 ± 0.0053
AACTTCAC	0.0623 ± 0.061
AACCTCCA	-0.158 ± 0.028
ATATGTTG	0.0196 ± 0.038
AACCTGTA	-0.252 ± 0.046
GAACCGTC	-0.07 ± 0.048
GCTTTACC	-0.126 ± 0.066
TACTTGAA	-0.262 ± 0.037
CCTACCCC	-0.152 ± 0.039
CGCGTGAG	0.282 ± 0.004
CTGTGTGC	-0.0563 ± 0.038
ATTTGGTC	-0.154 ± 0.024
CTCAAATA	-0.321 ± 0.072
CAAGTGCG	0.389 ± 0.015
AGTGTCAT	0.387 ± 0.0042
AGAACCCT	-0.229 ± 0.014
AGTAGGTC	-0.148 ± 0.05
CGTGCTCC	-0.172 ± 0.017
AACACCTA	0.4803 ± 0.0034
GCGCGAAC	0.411 ± 0.017
AGAGGTGA	0.352 ± 0.015
ATAGACTG	-0.0183 ± 0.043
ACGGTGTG	0.324 ± 0.012

Sequence	PBM E-score of 8-mer
GGAGATTA	-0.0891 ± 0.063
CGTCGCAC	0.332 ± 0.021
TCACCCCA	0.277 ± 0.028
AGGCGTCA	0.4194 ± 0.0035
GTACCTAA	-0.248 ± 0.013
GGTGGGCA	0.0512 ± 0.038
GTCGCGAC	0.385 ± 0.0054
AACGCCTA	0.279 ± 0.034
CGGTGACG	0.179 ± 0.047
ATGGCGGA	-0.225 ± 0.027
TACAACGA	-0.18 ± 0.034
ACGACACC	0.421 ± 0.018
AGTCGCAC	0.395 ± 0.026
CTAGGTGA	0.398 ± 0.014
AATGAGGG	-0.21 ± 0.035
CACCTTAG	0.4473 ± 0.0023
ATAACATC	-0.101 ± 0.065
TATTGGGA	-0.222 ± 0.0037
CCTAGATC	-0.0223 ± 0.021
AAGTGAGA	0.429 ± 0.0088
CCTAGCAA	0.128 ± 0.069
CTTACACA	0.277 ± 0.012
CGAGAACA	0.2 ± 0.0064
CCGGTTAC	-0.0412 ± 0.0065
ACTGTTGA	0.123 ± 0.062

Sequence	PBM E-score of 8-mer
TCTATCCA	-0.354 ± 0.0079
CAAGGTAA	0.00125 ± 0.13
GCTTTCTA	-0.0965 ± 0.11
CCACCCGC	0.0903 ± 0.013
ATAGGTGC	0.414 ± 0.0057
AAGGTGTC	0.4879 ± 0.0035
ACCAAAAA	-0.124 ± 0.021
GTGATAGA	0.297 ± 0.042
CTCGGGAC	-0.18 ± 0.058
CTAGTCCC	-0.132 ± 0.064
GCTCAATA	-0.0299 ± 0.077
AAACATTC	-0.0525 ± 0.037
ACCGACAC	0.391 ± 0.02
CTTGACGC	0.27 ± 0.0032
CCTTCACA	0.395 ± 0.014
CTAGGTCC	-0.13 ± 0.071
ACGTGATG	0.137 ± 0.028
GGTGACGA	0.429 ± 0.013
AGTGACCA	0.0489 ± 0.11
TAATTCAA	-0.292 ± 0.037
AACCTGGC	0.195 ± 0.038
GTCCATGA	-0.052 ± 0.031
AGACTAGG	-0.0553 ± 0.059
CTGCTAAC	0.318 ± 0.029
CATCGCAC	0.373 ± 0.023

Sequence	PBM E-score of 8-mer
CGTCCCAG	-0.151 ± 0.0033
GTGGCTCA	0.0273 ± 0.048
GACCTGCA	0.0626 ± 0.036
GCTGTTGA	0.0473 ± 0.023
GATCGCGC	0.289 ± 0.018
ATTGGCAC	0.385 ± 0.0064
GCCTCACA	0.224 ± 0.031
AAGGTGTA	0.404 ± 0.026
CCACGTAC	0.0376 ± 0.016
AGGGGGGC	-0.222 ± 0.034
CGCGACAA	0.336 ± 0.0038
GGCTAACA	0.179 ± 0.019
CATCAAAG	-0.0524 ± 0.035
CTGTGTCA	0.216 ± 0.027
GCGGGTTA	0.0385 ± 0.009
ACCTGGCA	0.288 ± 0.011
CCCACCCA	0.0945 ± 0.0051
CAATAGCG	0.118 ± 0.13
ACGTGTCA	0.4563 ± 0.0033
ATTTCACC	0.167 ± 0.058
ACATTTGA	0.038 ± 0.044
CGGTGCCA	0.195 ± 0.0034
ATTAGGTG	0.374 ± 0.0089
CACGTGTA	0.2502 ± 0.00031
ACGATAAA	0.122 ± 0.051

Sequence	PBM E-score of 8-mer
CACAGGTG	0.461 ± 0.0062
TACCTCGA	-0.0364 ± 0.012
AACACATC	0.378 ± 0.013
GTGTGCGA	0.3565 ± 0.0019
TGTCTAAA	-0.0695 ± 0.011
AATACTCT	-0.111 ± 0.064
AGTGTTAC	0.3946 ± 0.0021
ACGTGCGA	0.4433 ± 0.0027
AGTCGATA	0.147 ± 0.016
ATGTGTCG	0.402 ± 0.0094
AGAATCTA	0.151 ± 0.0012
AAGGGTGG	0.1889 ± 0.001
GAAGGACA	-0.0775 ± 0.028
ATGCTATA	-0.182 ± 0.01
ATGTGTGC	0.219 ± 0.016
CCGTCACA	0.325 ± 0.024
ACAATGTC	-0.048 ± 0.0089
AGGTGTGC	0.44 ± 0.0051
AACTCTCG	-0.128 ± 0.018
CTCGCGAC	0.326 ± 0.0051
AAGGTTTC	0.0322 ± 0.0076
CGTATGCA	-0.0979 ± 0.032
